# Data: ChEMBL document CHEMBL2218924, “A broad activity screen in support of a chemogenomic map for kinase signalling research and drug discovery” (Biochem J, 2013)
# Assays:
# [1] = target: T1, Protein kinase C epsilon type (Homo sapiens) (UniProt Q02156); settings: at 1 µM
# T1 sequence (whole entry): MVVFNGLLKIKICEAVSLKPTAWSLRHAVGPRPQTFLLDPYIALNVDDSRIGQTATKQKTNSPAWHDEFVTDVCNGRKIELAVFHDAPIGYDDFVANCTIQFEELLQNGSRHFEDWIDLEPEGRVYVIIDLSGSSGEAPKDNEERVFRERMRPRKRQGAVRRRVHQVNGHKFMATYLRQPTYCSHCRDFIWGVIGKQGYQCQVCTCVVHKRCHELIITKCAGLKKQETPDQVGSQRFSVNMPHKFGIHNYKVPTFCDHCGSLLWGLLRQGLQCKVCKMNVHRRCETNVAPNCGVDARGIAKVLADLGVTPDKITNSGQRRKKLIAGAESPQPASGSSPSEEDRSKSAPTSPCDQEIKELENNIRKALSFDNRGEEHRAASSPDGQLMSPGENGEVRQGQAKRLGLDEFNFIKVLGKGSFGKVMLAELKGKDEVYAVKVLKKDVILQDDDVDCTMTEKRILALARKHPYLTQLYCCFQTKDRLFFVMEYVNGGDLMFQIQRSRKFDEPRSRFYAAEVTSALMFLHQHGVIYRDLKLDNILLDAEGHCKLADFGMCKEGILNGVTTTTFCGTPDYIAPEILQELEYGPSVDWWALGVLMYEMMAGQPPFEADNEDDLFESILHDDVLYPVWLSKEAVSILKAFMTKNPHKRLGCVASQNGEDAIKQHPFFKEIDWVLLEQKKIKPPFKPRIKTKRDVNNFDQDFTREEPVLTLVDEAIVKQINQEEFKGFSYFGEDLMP
# [2] = target: T1, Protein kinase C epsilon type (Homo sapiens); settings: at 10 µM
smiles,measurement,setting,value
N#C/C(=C(\N)Sc1ccc(N)cc1)c1ccccc1C(F)(F)F,residual activity,[1],100%
same,residual activity,[2],106%
c1ccc(-c2n[nH]cc2-c2ccnc3ccccc23)nc1,residual activity,[1],74%
same,residual activity,[2],89%
CO[C@@H]1[C@H](N(C)C(=O)c2ccccc2)C[C@H]2O[C@]1(C)n1c3ccccc3c3c4c(c5c6ccccc6n2c5c31)C(=O)NC4,residual activity,[1],42%
same,residual activity,[2],14%
CC[n+]1c(/C=C/N(C)c2ccccc2)n(-c2ccccc2)c2ccc(-c3nc4ccccc4s3)cc21,residual activity,[1],101%
same,residual activity,[2],107%
COc1cc2ncnc(Nc3ccc(NC(=O)c4ccccc4)cc3)c2cc1OC,residual activity,[1],93%
C[C@@H](N)[C@H]1CC[C@H](C(=O)Nc2ccncc2)CC1,residual activity,[1],71%
same,residual activity,[2],31%
CC(C)n1cnc2c(NCc3ccccc3)nc(NCCCO)nc21,residual activity,[1],91%
same,residual activity,[2],103%
Cn1nc2c3c(cccc31)C(=O)c1ccccc1-2,residual activity,[1],106%
same,residual activity,[2],98%
O=C1Nc2ccccc2/C1=C1/Nc2ccccc2/C1=N\OCCC(O)CO (stereo not drawn),residual activity,[1],95%
same,residual activity,[2],82%
CC(C)n1cnc2/c(=N/c3cccc(Cl)c3)nc(NCCO)[nH]c21,residual activity,[1],75%
same,residual activity,[2],92%
O=C(Nc1cccc(Nc2cc(Nc3cccc(C(F)(F)F)c3)ncn2)c1)C1CC1,residual activity,[1],90%
same,residual activity,[2],97%
CC#CC(=O)Nc1cc2c(Nc3ccc(F)c(Cl)c3)ncnc2cn1,residual activity,[1],90%
same,residual activity,[2],94%
O=C1c2ccccc2-[n+]2ccc3c([nH]c4ccccc43)c21,residual activity,[1],93%
same,residual activity,[2],94%
CC(=O)c1ccc(N2CCOCC2)cc1O,residual activity,[1],91%
same,residual activity,[2],82%
COc1ccc(S(=O)(=O)N(CCO)c2ccccc2CN(C)C/C=C/c2ccc(Cl)cc2)cc1,residual activity,[1],106%
same,residual activity,[2],93%
O=c1c2ccccc2[nH]c(=S)n1CCN1CCC(=C(c2ccc(F)cc2)c2ccc(F)cc2)CC1,residual activity,[1],91%
same,residual activity,[2],93%
O=C1NC(=O)c2cc(Nc3ccc(F)cc3)c(Nc3ccc(F)cc3)cc21,residual activity,[1],67%
same,residual activity,[2],73%
Cc1ccc(NC2=CC(=O)c3sc(C)nc3C2=O)cc1,residual activity,[1],87%
same,residual activity,[2],94%
Nc1ccc2ncnc(NCCc3ccc(Oc4ccccc4)cc3)c2c1,residual activity,[1],119%
same,residual activity,[2],126%
Nc1n[nH]c2nnc(-c3c(-c4ccccc4)nn4ccccc34)cc12,residual activity,[1],101%
same,residual activity,[2],41%
Ic1cccc(CSc2nnc(-c3ccncc3)o2)c1,residual activity,[1],88%
same,residual activity,[2],88%
Cc1ccc(S(=O)(=O)/C=C/C#N)cc1,residual activity,[1],101%
same,residual activity,[2],92%
COc1ccc(CNc2nc(N(CCO)CCO)nc3c2ncn3C(C)C)cc1,residual activity,[1],115%
same,residual activity,[2],105%
Cn1cnc2cc3c(Nc4cccc(Br)c4)ncnc3cc21,residual activity,[1],86%
same,residual activity,[2],95%
Oc1ccc(-c2nc(-c3ccc(F)cc3)c(-c3ccncc3)[nH]2)cc1,residual activity,[1],122%
same,residual activity,[2],99%
Oc1n[nH]c2nnc(-c3c(-c4ccccc4)nn4ccccc34)cc12,residual activity,[1],97%
same,residual activity,[2],98%
O=C1NC(=O)/C(=C\c2ccc3nccnc3c2)S1,residual activity,[1],105%
same,residual activity,[2],95%
Cc1nc2cc3nc(-c4cccs4)cnc3cc2n1C,residual activity,[1],104%
same,residual activity,[2],89%
Oc1c2ccccc2c2c3c(cccc13)N=N2,residual activity,[1],101%
same,residual activity,[2],84%
CCOc1cc2ncnc(Nc3cccc(Br)c3)c2cc1OCC,residual activity,[1],84%
same,residual activity,[2],100%
Cn1cc(/C=C2\C(=O)Nc3ccc(S(N)(=O)=O)cc32)c2ccccc21,residual activity,[1],90%
same,residual activity,[2],100%
c1ccc(-c2n[nH]c3c2oc2ccccc23)cc1,residual activity,[1],97%
same,residual activity,[2],88%
COc1ccc(C(=O)Nc2sc3c(c2C(N)=O)CCCC3)cc1OC,residual activity,[1],89%
same,residual activity,[2],96%
COc1cc2ncnc(N3CCN(C(=O)Nc4ccc(Oc5ccccc5)cc4)CC3)c2cc1OC,residual activity,[1],96%
same,residual activity,[2],90%
N#Cc1cnc2cnc(NCc3cccnc3)cc2c1Nc1ccc(F)c(Cl)c1,residual activity,[1],81%
same,residual activity,[2],42%
NC(=O)c1ccc2[nH]c(-c3ccc(Oc4ccc(Cl)cc4)cc3)nc2c1,residual activity,[1],95%
same,residual activity,[2],85%
Cc1cc2ncc(-c3ccccc3)nc2cc1C,residual activity,[2],100%
CCN(CC)CCCCN1c2ccccc2Oc2ccc(Cl)cc21,residual activity,[1],84%
same,residual activity,[2],99%
O=C1Nc2cc(Br)ccc2/C1=C1/Nc2ccccc2/C1=N\O,residual activity,[1],107%
same,residual activity,[2],91%
CO[C@H]1[C@@H](OC)C[C@H](C)[C@@H](OC)C2=CC(=O)C=C(NC(=O)/C(C)=C/C=C/[C@H](OC)[C@@H](OC(N)=O)/C(C)=C/[C@@H]1C)C2=O,residual activity,[1],100%
same,residual activity,[2],102%
O=[N+]([O-])c1ccc(-c2nc(-c3ccc(F)cc3)c(-c3ccncc3)[nH]2)cc1,residual activity,[1],106%
same,residual activity,[2],99%
CN(C)c1ccc(/C=C2\C(=O)Nc3ccccc32)cc1,residual activity,[1],120%
same,residual activity,[2],121%
c1ccc2c(-c3ccncc3)c[nH]c2c1,residual activity,[1],73%
same,residual activity,[2],55%
CO[C@H]1C[C@@H]2CC[C@@H](C)[C@@](O)(O2)C(=O)C(=O)N2CCCC[C@H]2C(=O)O[C@H]([C@H](C)C[C@@H]2CC[C@@H](O)[C@H](OC)C2)CC(=O)[C@H](C)/C=C(\C)[C@@H](O)[C@@H](OC)C(=O)[C@H](C)C[C@H](C)/C=C/C=C/C=C/1C,residual activity,[1],81%
same,residual activity,[2],82%
Nc1nc(Nc2ccc(S(N)(=O)=O)cc2)nn1C(=S)Nc1c(F)cccc1F,residual activity,[1],30%
same,residual activity,[2],8%
CC(=O)O/N=C1\C(=C2\C(=O)Nc3cc(Br)ccc32)Nc2ccccc21,residual activity,[1],107%
same,residual activity,[2],93%
CCN(CC)C(=O)c1ccc(Nc2nc(OCC3CCCCC3)c3nc[nH]c3n2)cc1,residual activity,[1],80%
same,residual activity,[2],69%
Cc1nc(-c2ccccc2)c(-c2ccncc2)o1,residual activity,[1],108%
same,residual activity,[2],108%
Cc1cncc2cccc(S(=O)(=O)N3CCCN(C(=O)CN)C[C@H]3C)c12,residual activity,[1],58%
same,residual activity,[2],23%
O=C(O)c1ccc2c3c1cccc3c(=O)n1c3ccccc3nc21,residual activity,[1],112%
same,residual activity,[2],109%
COc1cccc(-c2cc(=O)c3ccccc3o2)c1N,residual activity,[1],106%
same,residual activity,[2],100%
COc1ccc(OC)c2c(=S)c3ccccc3[nH]c12,residual activity,[1],98%
same,residual activity,[2],109%
O=C(Nc1cccc(Nc2nccc(Nc3cccc(C(F)(F)F)c3)n2)c1)C1CC1,residual activity,[1],95%
same,residual activity,[2],80%
COc1cc2ncnc(Nc3ccc(O)c(Br)c3)c2cc1OC,residual activity,[1],89%
same,residual activity,[2],83%
O=C1NC(=O)c2c1c1c3ccccc3[nH]c1c1[nH]c3cc(Br)ccc3c21,residual activity,[1],94%
same,residual activity,[2],102%
CCC(=O)Nc1ccc2ncnc(Nc3cccc(Br)c3)c2c1,residual activity,[1],79%
same,residual activity,[2],110%
Nc1cccc(-c2cc3c(Oc4cccc(O)c4)ncnc3[nH]2)c1,residual activity,[1],120%
same,residual activity,[2],98%
O=c1cc(-c2cccc3c2Sc2ccccc2S3)oc(N2CCOCC2)c1,residual activity,[1],91%
same,residual activity,[2],94%
O=C1NC(=O)/C(=C/c2ccc3c(c2)OC(F)(F)O3)S1,residual activity,[1],106%
same,residual activity,[2],99%
O=Nc1c(-c2c(O)[nH]c3ccccc23)[nH]c2ccccc12,residual activity,[1],106%
same,residual activity,[2],91%
Oc1ccc(Nc2nc(-c3ccc(Cl)cc3)cs2)cc1,residual activity,[1],115%
same,residual activity,[2],112%
N#CC(C#N)=C(N)/C(C#N)=C/c1ccc(O)cc1,residual activity,[1],95%
same,residual activity,[2],89%
CNc1cc2c(Nc3cccc(Br)c3)ncnc2cn1,residual activity,[1],96%
same,residual activity,[2],99%
Cc1cccc(-c2[nH]c(C(C)(C)C)nc2-c2ccc3c(c2)OCO3)n1,residual activity,[1],80%
same,residual activity,[2],91%
COc1cc2ncnc(Nc3ccc(Oc4ccccc4)cc3)c2cc1OC,residual activity,[1],85%
same,residual activity,[2],89%
